Measured potencies and affinities stand elsewhere. Active and inactive are the calls of the source.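 Rule for the calls: active = a dose-response curve fit returns a half-maximal inhibitory concentration, extrapolated values included; inactive = the fit returns no such concentration.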
What follows are compounds tested against HMG-CoA reductase [Enterococcus faecalis] (UniProt Q9FD70) (assay: class II HMG-CoA reductase inhibition potency – biochemical, Enterococcus faecalis, confirmation (AID 1233;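 note: 0% = full reaction carrier wells and 100% = background wells lacking mevalonate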)). Conditions: purified E. faecalis HMGR, NADPH absorbance 340 nm kinetics; series mostly up to 100 µM; inhibition: at the top concentration.

inhibition, inactive:
COc1ccc(CC(=O)OCc2cc(=O)n3cc(Br)ccc3n2)cc1OC -1.03%
COc1cc(C)nc(Oc2ccc(OCCOc3ccccc3)nn2)n1 -3.5%
Cc1c(Br)c([N+](=O)[O-])nn1C(C)C(=O)Nc1ccc2c(c1)OCO2 (stereo not drawn) -2.77%
COc1ccc(-c2nc(CN3CCCCC3c3cccnc3)c(C)o2)c(F)c1 (stereo not drawn) -8.15%
CCCS(=O)(=O)N1CCN(C(=O)c2ccc(-c3ccccc3)cc2)CC1 -1.69%
Cc1cc(C(=O)N/N=C2\CCCC(=O)C2)c(C)n1-c1ccccc1 -0.06%
COc1ccc(Nc2nc3c(C)cccn3c(=O)c2C=NCc2ccccc2)cc1 -3.33%
Cc1ccc(CN(C)CC(=O)Nc2ccc3c(c2)CCC3)cc1 -4.12%
COc1ccc(C(=O)Nc2ccc(NC(=O)c3cnccn3)cn2)cc1 -20.1%
Cc1ccsc1/C=C1/NC(=O)N(Cc2ccc(F)cc2)C1=O -7.22%
COCCNC(=O)C1c2cc(OC)c(OC)cc2C(=O)N(C)C1c1cccnc1 (stereo not drawn) -0.13%
COc1ccc(/C=C(/C#N)S(=O)(=O)c2ccc(C)cc2)cc1 -60.1%
Cc1cc(N2CCN(c3nc(-c4ccc([N+](=O)[O-])cc4)cs3)CC2)c2ccccc2n1 -5.17%
CCCCCOC(=O)Cn1c(N2CCOCC2)nc2c1c(=O)[nH]c(=O)n2C 0.09%
CCOC(=O)/C(C#N)=C1/C(=O)N(Cc2ccccc2)c2ccccc21 -7.29%
Cc1ccc(CC(CC(=O)O)C(=O)NC2CCCCC2)cc1 (stereo not drawn) 1.92%
CCN(CC)CCCCCOc1ccccc1OC -1.77%
NS(=O)(=O)c1ccc(CCN=C(NS(=O)(=O)c2cccs2)c2ccccc2)cc1 -5.75%
CCOc1ccc(CN2CCN(Cc3cc4ccccc4[nH]3)CC2CCO)cc1 (stereo not drawn) -1.61%
N#Cc1c(/N=C/c2ccco2)sc2c1CCCCC2 -3.07%
Cc1ccc(S(=O)(=O)N2CCN(C(=O)CSc3nnc(-c4ccco4)o3)CC2)cc1 -0.58%
CC(C)(C)OC(=O)N1CCC[C@H]1c1nnc(SCc2ccccc2F)o1 -1.4%
O=C(/C(=C/c1ccc(Cl)cc1)c1nc2ccccc2[nH]1)c1ccccc1 -2.1%
Cc1c(NC2(c3nnnn3-c3ccc(Br)cc3)CCCCC2)c(=O)n(-c2ccccc2)n1C -7.18%
COc1ccc(C(=O)NC2CCN(C(=S)NCCc3ccccc3)CC2)cc1 -7.64%
NS(=O)(=O)c1ccc(N2C(=O)C3C4CC(C(Br)C4Br)C3C2=O)cc1 (stereo not drawn) -8.3%
Cc1nc2c([nH]1)C1(CCN(Cc3ccccc3)CC1)C(C#N)=C(N)O2 10.2%
COc1ccc(OC)c(-n2nnnc2SCC(=O)Nc2ccccc2N2CCOCC2)c1 -5.58%
O=C(CCS(=O)(=O)c1cccc2nonc12)Nc1cccc2c1CCCC2 -2.96%
Cc1ccc(C)c(N=Cc2ccc(-c3ccc([N+](=O)[O-])cc3)o2)c1 -5.67%
O=C(/C=C/c1cccs1)c1ccc(NC(=O)c2ccccc2F)cc1 -12.2%
COc1cc(C#N)ccc1OCC(=O)c1ccc2c(c1)OCCO2 -2.62%
Cn1c(SCC(=O)c2ccc(F)cc2)nnc1-c1cccnc1 -1.32%
CCN(Cc1ccncc1)Cc1c(O)ccc2cc(Br)ccc12 -1.49%
CCCCOC(=O)c1nc[nH]c1C(=O)OCCCC -4.01%
O=C(c1cccs1)N(c1ccc(F)cc1)C1C=CS(=O)(=O)C1 (stereo not drawn) -5.9%
CCCCC1C2=C(CC(C)(C)CC2=O)OC2=C1C(=O)CC(C)(C)C2 0.17%
COc1ccc2c(c1)c(=O)c(C(=O)c1ccccc1)cn2Cc1ccc(C)cc1 -0.52%

From PubChem BioAssay AID1233 (SRMLSC, 2008)
